Source: PubChem BioAssay
Most compounds without a hit are left out; they make up all but 1.1% or so of the library.
NR5A2 inv ag: suppresses constitutive activity of human LRH-1 | HEK293T StAR-luciferase reporter, LRH-1 transfected, 24 h | O00482 | inhibition, % at 3.6 µM | AID 602396 | 360,000 compounds, 0.13% hits;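 active means inhibition above the mean inhibition of all tested compounds plus 3 SD, cut at about 73% in these data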;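 further: 0% = DMSO wells and 100% = reporter-only cells lacking LRH-1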
COUP-TFII inh: inhibitors of human COUP-TFII (NR2F2); 370,000 compounds, 0.7% hits; AID 686940; HEK293T NGFI-A luciferase reporter, luminescence; inhibition, % at 8.6 µM; P24468;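 active means inhibition above a per-plate cutoff, mean inhibition of test wells between control levels plus 3 SD, cut at about 38% in these data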;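 further: cells cotransfected with COUP-TFII expression vector driving the NGFI-A reporter; 0% = median of COUP-TF2 test wells and 100% = reporter-only cells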
SRC2 inh: human SRC2 (NCOA2) inhibition; Q15596; HEK293 GAL4-SRC2 luciferase reporter, luminescence; inhibition, % at 9 µM; 370,000 compounds, 0.17% hits; AID 651957;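 active means inhibition above the mean inhibition of all tested compounds plus 3 SD, set per campaign, cut at about 52% in these data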;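 further: 0% = DMSO treated cells and 100% = cells given Gossypol at 36 µM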
GalR3 antag: blocks the human galanin receptor 3 | HEK293 GalR3-CNG cAMP membrane potential fluorescence; galR3 body fused to GalR1 C-terminus | inhibition, % at 3 µM | 360,000 compounds, 0.44% hits | AID 651719;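 active means inhibition above the screen-wide average plus 3 SD, cut at about 13% in these data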;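 further: forskolin and galanin both at EC90 stimulate the cells; cAMP rise reported by CNG channel membrane potential dye signal; 0% = forskolin plus galanin with DMSO and 100% = forskolin alone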
NCOA3 inh: human NCOA3 inhibition; HEK293 GAL4-SRC3 luciferase reporter, luminescence; inhibition, % at 3.6 µM; 360,000 compounds, 0.17% hits; AID 588352;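 active means inhibition above a per-campaign cutoff, the mean of all compounds plus 3 SD, cut at about 60% in these data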;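 further: 0% = DMSO-treated cells and 100% = gossypol-treated cells at 36 µM; higher means less SRC3-driven luciferase light from the GAL4 reporter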
NCOA1 inh: inhibitors of human steroid receptor coactivator 1 (SRC1). inhibition, % at 3.6 µM. 360,000 compounds, 0.12% hits. AID 588354. HEK293 GAL4-SRC1 luciferase reporter, luminescence. Q15788;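 active means inhibition above the campaign mean plus 3 SD, with each screening campaign given its own cutoff, cut at about 60% in these data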;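 further: 0% = DMSO treated cells and 100% = gossypol at 36 µM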
Target sequence (Q15788 whole entry, looked up, the tested form may be a part): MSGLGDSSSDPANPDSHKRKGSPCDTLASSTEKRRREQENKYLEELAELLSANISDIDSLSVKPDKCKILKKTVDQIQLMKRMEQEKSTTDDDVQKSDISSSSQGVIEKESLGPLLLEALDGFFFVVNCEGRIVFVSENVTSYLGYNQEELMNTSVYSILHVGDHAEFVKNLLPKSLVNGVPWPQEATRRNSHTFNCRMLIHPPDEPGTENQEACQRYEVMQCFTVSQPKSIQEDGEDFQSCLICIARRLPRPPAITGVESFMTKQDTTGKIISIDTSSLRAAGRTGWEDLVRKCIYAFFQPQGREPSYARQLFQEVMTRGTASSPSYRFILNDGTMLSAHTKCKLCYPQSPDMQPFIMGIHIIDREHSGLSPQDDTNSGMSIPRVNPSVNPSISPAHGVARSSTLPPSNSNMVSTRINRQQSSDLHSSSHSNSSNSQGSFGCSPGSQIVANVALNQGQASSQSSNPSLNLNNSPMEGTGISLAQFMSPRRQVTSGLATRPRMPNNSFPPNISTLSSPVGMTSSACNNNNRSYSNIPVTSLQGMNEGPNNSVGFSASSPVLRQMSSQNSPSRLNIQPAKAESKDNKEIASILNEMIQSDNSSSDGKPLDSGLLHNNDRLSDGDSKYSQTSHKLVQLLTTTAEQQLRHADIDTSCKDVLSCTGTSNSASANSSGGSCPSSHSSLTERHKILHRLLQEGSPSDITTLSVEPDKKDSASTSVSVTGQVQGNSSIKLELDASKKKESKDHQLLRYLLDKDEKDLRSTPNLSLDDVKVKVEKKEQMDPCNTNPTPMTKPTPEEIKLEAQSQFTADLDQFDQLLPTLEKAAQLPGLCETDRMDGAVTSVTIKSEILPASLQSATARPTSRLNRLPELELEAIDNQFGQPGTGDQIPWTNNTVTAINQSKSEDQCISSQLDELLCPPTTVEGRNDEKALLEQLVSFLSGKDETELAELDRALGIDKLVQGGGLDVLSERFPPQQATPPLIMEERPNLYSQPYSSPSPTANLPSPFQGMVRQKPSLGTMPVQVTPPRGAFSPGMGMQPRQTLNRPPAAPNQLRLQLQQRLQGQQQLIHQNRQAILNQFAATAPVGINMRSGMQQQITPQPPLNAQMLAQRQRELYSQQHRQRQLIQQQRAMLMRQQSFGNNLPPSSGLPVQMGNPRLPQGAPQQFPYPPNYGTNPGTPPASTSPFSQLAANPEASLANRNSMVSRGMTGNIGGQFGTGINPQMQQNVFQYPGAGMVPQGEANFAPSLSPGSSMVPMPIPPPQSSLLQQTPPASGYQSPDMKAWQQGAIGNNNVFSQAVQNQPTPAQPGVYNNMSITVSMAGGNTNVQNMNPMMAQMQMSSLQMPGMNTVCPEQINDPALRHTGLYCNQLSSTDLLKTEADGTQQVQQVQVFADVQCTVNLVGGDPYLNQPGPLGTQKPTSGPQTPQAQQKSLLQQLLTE
GalR3 conf: GalR3 (human) antagonism, confirmation; shares compounds with GalR3 antag; HEK293 GalR3 CNG cAMP biosensor, membrane potential fluorescence; galR3 fused to GalR1 carboxy tail; challenged with forskolin and galanin at EC90; inhibition, % at 3 µM; 1,600 compounds, 59% hits; AID 652245;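 active means inhibition above the primary screen's cutoff, the mean inhibition of all screened compounds plus 3 SD, cut at about 13% in these data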;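 further: 0% = forskolin plus galanin and 100% = forskolin alone with DMSO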
CNG parental: parental cell agonism counter-screen for GalR3 antagonists; 1,600 compounds, 10% hits; activation, % at 3 µM; HEK293-CNG parental cells, cAMP membrane potential fluorescence; normalised: DMSO wells 0%, forskolin wells 100%; shares compounds with GalR3 antag; in the data active means activation above about 1.3%
Starred values were filed as active, the others as inactive; nt = not tested or not shown.

SMILES | NR5A2 inv ag | COUP-TFII inh | SRC2 inh | GalR3 antag | NCOA3 inh | NCOA1 inh | GalR3 conf | CNG parental
NC(=O)CC[C@H](NC(=O)c1ccc(F)cc1)C(=O)OCC(=O)NCc1ccc2c(c1)OCO2 | 15.0 | -58.3 | -32.8 | 26.3* | -2.8 | -14.0 | 0.6 | 0.2
COc1ccc(NC(=O)N(C)C[C@H]2OCCCC[C@H](C)Oc3ccc(NS(=O)(=O)c4cn(C)cn4)cc3C(=O)N([C@H](C)CO)C[C@@H]2C)cc1 | -10.5 | -7.8 | -16.4 | 2.3 | 0.3 | -71.7 | nt | nt
O=C(OC12CCCN(C1)/C(=C/c1ccc(Cl)cc1)C2)c1ccccc1 (stereo not drawn) | nt | 25.7 | -3.3 | nt | nt | nt | nt | nt
Clc1ccc(CNC2CCN(Cc3ccccc3)CC2)cc1 | -4.0 | 5.2 | -22.9 | -10.2 | 0.3 | 5.7 | nt | nt
Cc1[nH]c(=O)c(C#N)cc1-c1ccccc1 | 11.4 | -21.8 | -28.9 | 20.1* | -7.4 | -0.1 | 19.5* | 0.4
CCc1nc2ccc(C(=O)Nc3ccc4c(c3)OCC(=O)N4)cn2c1N(CC)CCOC | -4.4 | -27.9 | -44.8 | 15.3* | 8.2 | 13.3 | 11.2 | 0.2
O=C(Nc1ccccc1C1CC1)c1cccs1 | -41.4 | 6.0 | 1.7 | 78.1* | -8.2 | 10.1 | -9.4 | 0.2
CCc1nc2ccc(C(=O)Nc3cc(-c4ccccc4)ccc3OC)cn2c1N(C)Cc1ccc(OC)cc1 | -11.4 | 7.5 | -8.5 | 4.2 | -27.5 | -0.8 | nt | nt
COc1ccc(C)cc1NC(=O)CSc1nnc(-c2n[nH]c3c2CCC3)n1N | nt | 11.9 | -10.4 | nt | nt | nt | nt | nt
COc1cc(NC(=O)COC(=O)C2CC(O)CN2S(=O)(=O)c2ccc(Cl)cc2)c(C)cc1[N+](=O)[O-] (stereo not drawn) | -13.0 | -23.6 | -4.8 | 24.0* | -17.1 | -0.4 | 47.0* | -0.3
Clc1cccc(CN2CCN(c3ncc(Cc4ccccc4)cn3)CC2)c1Cl | nt | 32.1 | 34.0 | 55.0* | nt | nt | 105.6* | -0.5
CN1Cc2nnn(CC3CCCCC3)c2-c2ccccc2S1(=O)=O | nt | -12.3 | -4.1 | nt | nt | nt | nt | nt
Clc1nc2c(-c3ccccc3)nnn2c2ccccc12 | -11.4 | -12.2 | -15.6 | 7.6 | -26.2 | -46.6 | nt | nt
O=C(NCCCn1ccnc1)C(=O)NCC(c1ccco1)N1CCN(c2ccccc2)CC1 (stereo not drawn) | -5.4 | 3.8 | 9.9 | -3.6 | 13.2 | -5.1 | nt | nt
O=C1NC(=O)C(c2ccccc2[N+](=O)[O-])=C1Nc1ccc(O)c(Cl)c1 | 11.2 | 6.7 | -8.7 | 12.9* | 2.2 | -10.3 | 1.2 | 0.1
CCC(C)(C)c1ccc(OCCCC[n+]2ccc(C)cc2)c(C(C)(C)CC)c1 | nt | 27.3 | 4.2 | 2.3 | nt | nt | nt | nt
O=C(O)CCc1ccc(-c2cccs2)n1CC(=O)Nc1ccccc1C(F)(F)F | 0.8 | 18.5 | -11.3 | 15.1* | -9.6 | -14.6 | -3.0 | 0.9
C=CCNc1ncnc2c1ncn2C1OC(CO)C(O)C1O (stereo not drawn) | -17.4 | -19.6 | -13.9 | 98.8* | -1.8 | -41.9 | 99.3* | 0.7
N#Cc1ccc(S(=O)(=O)N2CCCc3nc(-c4ccccc4)ccc32)cc1 | nt | 0.7 | -7.6 | -8.1 | nt | nt | nt | nt
COc1ccc(CC(=O)OCc2cc3ccccc3[nH]c2=O)cc1 | 16.8 | 10.8 | -41.5 | nt | -4.9 | -35.2 | 2.0 | -0.1
C=CC[C@]1(c2ccccc2)C(=O)N2C[C@H]3CON(C)[C@H]3C[C@H]2c2ccccc21 | nt | -4.8 | -21.1 | -0.4 | nt | nt | nt | nt
Cc1ccccc1NC(=O)[C@@H]1CCCN1S(=O)(=O)c1cccc2cccnc12 | nt | 3.2 | nt | nt | nt | nt | nt | nt
CCOC(=O)C[N+]1(C)CCN(C(C)=O)CC1 | -8.5 | -4.2 | -16.3 | 13.4* | 11.8 | 7.7 | -3.3 | -0.4
COc1cccc(CN(C)C(=O)c2cc(COc3c(F)cccc3F)on2)c1 | -5.5 | 0.4 | -8.2 | 0.8 | 6.9 | 4.1 | nt | nt
COc1ccc(Nc2cc3n(c(=O)n2)CCc2cc(OC)c(OC)cc2-3)cc1 | 16.4 | -10.4 | -31.4 | 21.1* | -23.6 | -31.6 | 58.6* | 0.2
SMILES | NR5A2 inv ag | COUP-TFII inh | SRC2 inh | GalR3 antag | NCOA3 inh | NCOA1 inh | GalR3 conf | CNG parental
O=C(Nc1ccc(S(=O)(=O)N2CCCCC2)cc1)c1ccc(CN2CCOCC2)cc1 | 49.9 | nt | nt | nt | 45.4 | 28.4 | nt | nt
COc1cc([N+](=O)[O-])cc(/C=N/NC(=O)c2cncc(Br)c2)c1O | 3.3 | 5.3 | 5.6 | 25.1* | 6.9 | 0.9 | 38.3* | -0.3
CCCCC[C@@H](/C=C/C1C(=O)C=C[C@H]1C/C=C\CCCC(=O)OC)OC(C)=O (stereo partly drawn) | 18.6 | -1.8 | 12.7 | 59.2* | -20.8 | 3.8 | 89.9* | 0.3
COc1ccc(CN(CCN2CCOCC2)C(=O)c2ccc(F)cc2F)cc1OC | nt | -22.7 | -8.2 | nt | nt | nt | nt | nt
Cc1occc1-c1n[nH]c(=S)n1-c1ccccc1 | 5.3 | 4.5 | 4.8 | -3.0 | 2.5 | -21.8 | nt | nt
CCNC(=O)N(C)[C@H]1C[C@@H](c2ccccc2)N(C(C)=O)C[C@H]1CO | nt | -2.4 | -2.5 | -0.1 | nt | nt | nt | nt
COc1ccccc1CNC(=O)[C@H](CCSC)NC(=O)[C@@H]1Cc2ccccc2CN1 | 0.5 | 15.2 | -3.2 | 21.9* | -8.0 | 0.0 | 11.6 | 0.3
O=C(COC(=O)c1cc(S(=O)(=O)N2CCOCC2)ccc1F)Nc1ccc2c(c1)OCO2 | 6.5 | -17.9 | -24.7 | 0.3 | -1.1 | -10.3 | nt | nt
COc1ccccc1CNC(=S)NC1CCCCC1 | -7.1 | -2.9 | 2.4 | 13.7* | -14.6 | -9.8 | 12.5 | 0.0
CC(C)CN(C(=O)CN1CCN(S(=O)(=O)c2ccc3ccccc3c2)CC1)c1c(N)n(CC(C)C)c(=O)[nH]c1=O | 4.2 | 12.7 | 11.0 | 18.3* | 6.0 | 12.1 | -4.0 | 0.3
O=C(CSc1nnc(-c2ccco2)n1Cc1ccco1)c1ccc([N+](=O)[O-])cc1 | nt | 5.3 | -5.3 | nt | nt | nt | nt | nt
COC(=O)[C@]12C[C@H](CC(=O)NCc3ccccc3)C(=O)N(Cc3cccc4ccccc34)C1=C[C@H](C(C)C)O[C@@H]2C1CC1 | nt | 11.6 | -37.9 | nt | nt | nt | nt | nt
CCOC(=O)Cc1nn(CC)c(=O)c2ccccc12 | 3.2 | -23.0 | -14.1 | -1.5 | -10.0 | 2.9 | nt | nt
